MITF inh: inhibitors of human MITF. O75030. AlphaScreen MITF homodimerization, bead proximity signal. inhibition, % at 2.6 µM. 0.91% of 650,000 active. AID 1259374; in the data active = inhibition above about 50%;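 also: 0% = vehicle wells with protein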
Target sequence (O75030 whole entry, looked up): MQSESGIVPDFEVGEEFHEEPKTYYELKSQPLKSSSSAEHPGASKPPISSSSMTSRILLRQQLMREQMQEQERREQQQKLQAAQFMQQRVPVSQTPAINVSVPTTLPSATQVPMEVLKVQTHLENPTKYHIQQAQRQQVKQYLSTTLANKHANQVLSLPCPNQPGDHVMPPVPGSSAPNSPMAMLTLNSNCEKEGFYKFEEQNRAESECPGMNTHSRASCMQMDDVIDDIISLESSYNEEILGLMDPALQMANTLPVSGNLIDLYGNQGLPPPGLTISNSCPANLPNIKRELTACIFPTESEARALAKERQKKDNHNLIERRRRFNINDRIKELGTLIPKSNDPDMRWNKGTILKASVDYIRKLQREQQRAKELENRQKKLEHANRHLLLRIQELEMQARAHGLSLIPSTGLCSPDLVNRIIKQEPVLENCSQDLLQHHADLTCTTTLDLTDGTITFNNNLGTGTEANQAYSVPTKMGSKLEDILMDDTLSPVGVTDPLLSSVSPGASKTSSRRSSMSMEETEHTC
FBW7 act: activators of human E3 ligase FBW7; Q969H0; AlphaScreen FBW7–phospho-cyclin E peptide binding, activator screen; normalized activity (activation), % at 26.1 µM; 0.13% of 650,000 active; in the data active = normalized activity above about 1.9%;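 also: purified mutant Fbw7 with reduced substrate affinity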
GPR151 ag: activators of human GPR151; PathHunter beta-arrestin GPR151 cells, luminescence; activation, % at 11.2 µM; 1% of 650,000 active; in the data active = activation above about 4.9%;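 also: 0% = median of compound wells and 100% = cells with positive control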
TEAD-YAP inh: TEAD-YAP interaction inhibition. HEK-TIYL cells, TEAD-Gal4/YAP UAS-luciferase luminescence. 1.4% of 640,000 active. AID 1259422. inhibition, % at 9.12 µM; in the data active = inhibition above about 32%;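 also: 0% = median of test compound wells and 100% = reference inhibitor wells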
GPR151 conf act: human GPR151 activation, confirmation screen. shares compounds with GPR151 ag. GPR151 PathHunter beta-arrestin cells, luminescence, 90 min; % of EA-reagent control over plate median. activation, % at 11.2 µM. 6,700 tested, under 10 active;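 active = mean percent activation across replicates above the confirmation screen cutoff of 4.91%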
GPR119 counter: GPR119 activation, counter-screen for GPR151 activators. shares compounds with GPR151 ag. GPR119 PathHunter beta-arrestin cells, luminescence, 90 min; 0 = compound-well median, 100 = enzyme-acceptor control. activation, % at 11.2 µM. 0.3% of 6,700 active;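 active = mean percent activation in the counterscreen above 29.09%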;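 also: counterscreen on off-target GPR119 to flag nonselective hits from the GPR151 activator screen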
* hit, by the source's call; / = no result given. In the library only some 3.5% were active in any assay of this set; here they are far more common.

SMILES | MITF inh | FBW7 act | GPR151 ag | TEAD-YAP inh | GPR151 conf act | GPR119 counter
CCN(CC)C(=O)C1CCCN(c2nc(Nc3ccccc3)nc(N(CC)CC)n2)C1 (stereo unspecified) | 2.7 | -0.3 | 5.7* | 2.3 | -1.2 | -12.3
Cc1cc2c([nH]c(=O)c3c(=O)[nH]c(C(F)(F)F)nc32)s1 | 6.8 | 0.7 | -1.6 | 0.1 | / | /
O=C1C(=O)N(c2ccccn2)C(c2cccnc2)/C1=C(\O)c1ccccc1 (stereo unspecified) | 2.6 | -0.1 | -0.7 | -0.3 | / | /
COC(=O)CN(C)c1nnc(N)s1 | 7.1 | 0.6 | 1.4 | 5.1 | / | /
COc1ccc(CC(=O)N2N=C(c3cccnc3)CC2(O)C(F)(F)F)cc1 (stereo unspecified) | 1.7 | 1.1 | 4.9* | 25.3 | 1.4 | 10.5
COc1ccc(NC(=O)COc2ccc(Cl)cc2)cc1NC(=O)c1ccco1 | -1.6 | -0.1 | 6.0* | 5.7 | -0.1 | -2.8
Cc1ccc(CN2C(=O)C3CCCN3c3ccc(C#N)cc32)cc1 (stereo unspecified) | -3.2 | 0.0 | 5.6* | -3.9 | 1.4 | 7.3
COCCNc1cc(-c2ccncc2)nc(-c2ccccn2)n1 | 6.3 | -0.6 | -1.9 | 7.7 | / | /
COc1ccc(Cl)cc1C(=O)NCCCN1CCN(c2ccccc2)CC1 | 6.2 | -0.1 | 2.9 | -3.0 | / | /
CNC(=O)Cn1nc(-c2ccc(C)cc2)c2ccccc2c1=O | 6.7 | 0.2 | 2.0 | -3.5 | / | /
S=C(Nc1ccc2c(c1)OCO2)Nc1cnccn1 | 9.2 | -0.1 | 5.6* | -24.8 | 0.6 | -0.2
CCCCCn1c(SCc2ccncc2)nc2cc(C(=O)NCc3cccc(Cl)c3)ccc2c1=O | 4.8 | 0.0 | 5.1* | 2.4 | -0.6 | -10.9
O=C1c2ccccc2C(=O)c2cc(S(=O)(=O)N3CCN(c4ccccn4)CC3)ccc21 | 10.7 | 1.3 | 3.5 | -7.3 | / | /
O=C(Cc1ccc(F)cc1)Nc1c2c(nn1-c1ccc(F)cc1)CS(=O)(=O)C2 | 2.8 | 0.2 | 5.3* | 5.5 | 0.0 | 8.0
COc1cccc(/C=N/Nc2cc(-c3ccccc3)nc(C)n2)c1O | 14.0 | 0.1 | -0.3 | 19.6 | / | /
CCC(C)(C)n1nnnc1C(c1ccccc1)N1CCN(C)CC1 (stereo unspecified) | 10.9 | 0.2 | 2.6 | -2.5 | / | /
O=[N+]([O-])c1c(N2CCCCC2)c([N+](=O)[O-])c2nsnc2c1N1CCCCC1 | 12.9 | -0.1 | 5.6* | 2.6 | -1.4 | -10.4
COc1cccc(C2=NS(=O)(=O)N(C)C(C(=O)Nc3ccc(OC)c(OC)c3)=C2)c1 | 11.1 | 0.0 | 0.5 | 4.4 | / | /
CCCN(CCC)S(=O)(=O)c1ccc(C(=O)Nc2ccc3c(c2)C(=O)N(C)C3=O)cc1 | -15.4 | 0.0 | 0.2 | 3.1 | / | /
Cc1c(Cl)cccc1NS(=O)(=O)c1cc(Br)cnc1N | 4.6 | -0.3 | -0.4 | 5.3 | / | /
O=C(NC1CCN(C(=O)NCc2ccccc2)CC1)c1cccc(F)c1 | -1.2 | -0.1 | 5.6* | -3.4 | -0.3 | -5.9
O=C(Cc1cccc(C(F)(F)F)c1)Nc1ccccc1 | -18.9 | -0.1 | 1.2 | 9.8 | / | /
CCOc1ccccc1-n1c(=S)sc2c(=O)n(-c3ccc(F)cc3)c(SCC(=O)NCc3ccco3)nc21 | -1.1 | -0.1 | 5.4* | -2.4 | 1.4 | 12.3
COCCn1c(=N)c(C(=O)NCc2ccco2)cc2c(=O)n3ccccc3nc21 | 6.4 | -0.1 | 7.3* | -12.9 | 0.2 | -8.1
COc1ccccc1N1CCN(S(=O)(=O)c2ccc(Br)cc2C)CC1 | -17.4 | -0.1 | 8.5* | -6.5 | 0.3 | -7.3
SMILES | MITF inh | FBW7 act | GPR151 ag | TEAD-YAP inh | GPR151 conf act | GPR119 counter
COc1ccc(-c2noc(Nc3ccc(Cl)cc3)n2)cc1 | -2.1 | 0.0 | 8.2* | -21.0 | 0.0 | -0.6
Cc1ccc(C)c(OCc2nnc(SCC(=O)Nc3nccs3)n2C)c1 | -6.3 | 0.1 | -1.1 | 3.5 | / | /
CN(C)C1NC(=O)c2cc(-c3ccccc3)sc2N1 (stereo unspecified) | -10.0 | 0.0 | 7.0* | -9.3 | -1.2 | -0.3
CC1CCCC(NC(=O)c2ccc(CNS(=O)(=O)c3ccc(F)cc3)cc2)C1C (stereo unspecified) | -2.7 | -0.2 | 6.3* | -5.2 | 0.0 | -10.4
O=C(Nc1ccc(-c2cn[nH]c2)cc1)C1CCc2ccccc2C1 (stereo unspecified) | -5.0 | -0.2 | 5.4* | -3.6 | 0.1 | 8.2
COc1cc(C2C(C(=O)OCc3ccccc3)=C(C)NC3=C2C(=O)CCC3)ccc1O (stereo unspecified) | -2.2 | -0.2 | 5.5* | -3.8 | 0.4 | 7.0
COC(=O)C1=C(C)OC(N)=C(C#N)C1c1ccccc1C(F)(F)F (stereo unspecified) | -8.1 | 0.0 | -1.2 | 2.0 | / | /
Cc1cnc(N2CCOCC2)nc1Nc1ccc(Oc2ccccc2)cc1 | -3.5 | 0.1 | 6.6* | -16.7 | -0.8 | -0.6
COCCCNC(=O)c1ccc(C)c(Cl)c1 | 11.3 | 1.2 | 1.4 | -2.5 | / | /
COc1ccccc1C1CN(CC(=O)N(C)C(C)c2nccs2)Cc2ccccc2O1 (stereo unspecified) | -7.5 | 0.1 | -1.3 | -1.7 | / | /
COC(=O)C(C)n1c(=O)c2c(nc3n(-c4cc(C)cc(C)c4)c(C)c(C)n23)n(C)c1=O (stereo unspecified) | -11.2 | 0.0 | 0.4 | 11.6 | / | /
Cc1ccc(C)c(N(CC(=O)NC(C(C)C)C(C)C)S(C)(=O)=O)c1 | 1.1 | -0.1 | 5.9* | 2.0 | -0.5 | 3.3
COc1ccccc1/C=N/NC(=O)C(C)SCc1ccccc1 (stereo unspecified) | -5.2 | -0.1 | 0.5 | 1.2 | / | /
C/C(CC(=O)Nc1cc([N+](=O)[O-])ccc1C)=N\NC(=O)C(=O)NCCO | -4.3 | 0.1 | 8.3* | -7.8 | 0.2 | 9.1
COc1cc(CN2CCN(S(=O)(=O)c3ccc(F)cc3)CC2)cc(OC)c1O | 38.7 | -0.1 | 0.7 | 5.0 | / | /
NC(=S)N/N=C/c1c2ccccc2cc2ccccc12 | 4.1 | 0.7 | -0.6 | 13.4 | / | /
CC1CCCCN1S(=O)(=O)c1ccc(NC(=O)CSc2nc3ccccc3o2)cc1 (stereo unspecified) | 8.4 | 0.2 | -0.5 | -1.0 | / | /
CCN(CC)C(=O)C1CCCN(c2nc3ncnc(Nc4ccc(NC(C)=O)cc4)c3[nH]2)C1 (stereo unspecified) | 3.1 | -0.1 | -0.4 | 12.1 | / | /
COC(=O)c1ccccc1NC(=O)COc1cccc(C)c1C | 0.9 | 0.3 | -0.7 | -37.4 | / | /
COc1ccc(-c2nnc3ccc(SCC(=O)Nc4cccc(F)c4)nn23)cc1OC | 5.9 | 0.0 | 0.2 | -2.6 | / | /
CC(C)N(CCNc1nc(Nc2ccncc2)nc2c1ncn2C(C)C)C(C)C | 14.0 | 0.3 | -1.2 | 13.4 | / | /
CCOC(=O)CSc1nc2c(c(=O)n1Cc1ccccc1)C1(CCCC1)Cc1ccccc1-2 | 21.3 | 1.3 | 7.5* | -3.7 | 0.3 | 12.0
CCOc1ccc(N/C(SCc2cccc([N+](=O)[O-])c2)=C(/C#N)C(=O)NCc2ccc3c(c2)OCO3)cc1 | 11.1 | -0.3 | 0.2 | 6.9 | / | /
OCCNc1nc(Nc2ccccc2)nc2c1ncn2-c1ccsc1 | 13.2 | 0.0 | 5.1* | 58.8* | -0.3 | -7.7
COC(=O)c1ccc(Cl)cc1NC(=O)N(C(C)C)C1CCN(C(C)=O)CC1 | 1.1 | -0.2 | 7.0* | -8.7 | 1.8 | -0.8
COC(=O)c1ccc(NC(=O)COc2ccc(C34CC5CC(CC(C5)C3)C4)cc2)cc1 | 4.5 | 0.0 | 5.3* | 6.9 | -0.8 | 3.4
CCOC(=O)c1c(C)oc2nc(CCl)[nH]c(=O)c12 | -3.6 | 0.1 | 12.0* | 4.5 | -0.7 | -9.2

From PubChem BioAssay
